Drawing on PubChem BioAssay (EPA / NIEHS), this text covers outcome and AC50 for 14 compounds.

Inconclusive results are not listed. Calls of active or inactive are those of the source. How the source made its calls: active means hit-call score of the fitted dose curve at least 0.9, where 1 is the maximum; inconclusive means response in the unintended direction; inactive means score below 0.9.

One may read the AC50 as the midpoint of the concentration-response curve, whichever way the signal moves.

Sequence of Ratio of Nucleoli Translocation and Cytoplasm, AR (gene 367) (P10275 whole entry, looked up, the tested form may be a part): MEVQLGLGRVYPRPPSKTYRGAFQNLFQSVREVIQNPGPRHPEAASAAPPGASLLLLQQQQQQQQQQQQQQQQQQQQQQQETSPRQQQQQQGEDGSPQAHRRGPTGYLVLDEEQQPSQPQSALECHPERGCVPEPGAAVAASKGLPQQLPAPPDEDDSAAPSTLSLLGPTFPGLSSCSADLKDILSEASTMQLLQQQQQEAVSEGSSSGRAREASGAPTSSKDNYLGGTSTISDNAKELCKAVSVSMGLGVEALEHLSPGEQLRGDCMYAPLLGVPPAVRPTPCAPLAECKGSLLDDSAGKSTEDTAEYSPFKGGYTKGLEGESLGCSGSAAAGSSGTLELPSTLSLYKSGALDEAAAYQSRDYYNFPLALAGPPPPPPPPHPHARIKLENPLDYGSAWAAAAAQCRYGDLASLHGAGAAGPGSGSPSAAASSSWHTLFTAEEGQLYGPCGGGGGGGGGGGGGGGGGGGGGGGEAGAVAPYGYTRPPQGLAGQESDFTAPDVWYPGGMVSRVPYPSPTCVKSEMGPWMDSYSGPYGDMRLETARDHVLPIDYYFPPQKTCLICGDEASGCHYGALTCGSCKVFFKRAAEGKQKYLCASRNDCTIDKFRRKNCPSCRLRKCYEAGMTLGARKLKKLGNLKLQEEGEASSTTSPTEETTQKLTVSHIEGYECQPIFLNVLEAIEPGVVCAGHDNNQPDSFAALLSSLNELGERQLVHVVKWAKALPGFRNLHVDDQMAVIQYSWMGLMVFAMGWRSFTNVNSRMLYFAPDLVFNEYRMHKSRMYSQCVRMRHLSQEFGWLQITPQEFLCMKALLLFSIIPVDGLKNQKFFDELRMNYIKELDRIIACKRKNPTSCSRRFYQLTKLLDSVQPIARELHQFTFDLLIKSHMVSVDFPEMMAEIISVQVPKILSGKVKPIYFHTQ

The assay concerns the target Ratio of Nucleoli Translocation and Cytoplasm, AR (gene 367) (UniProt P10275). The experiment in a line: UPITT_HCI_U2OS_AR_TIF2_Nucleoli_Cytoplasm_Ratio_Antagonist: University of Pittsburgh U2OS Androgen Receptor-Transcriptional Intermediary Factor 2 (AR-TIF2) Antagonism High Content Imaging Assay for Ratio of Nucleoli Translocation and Cytoplasm (AID 2283999).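 Further: antagonists lower the DHT-driven ratio of nucleolar to cytoplasmic red signal.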 From the text: UPITT_AR_TIF2_PPIB is a cell-based, high-content imaging assay that uses U2OS, a human osteosarcoma cell line, expressing a human androgen receptor fused to red fluorescent protein and the coactivator TIF2 fused to green fluorescent protein. UPITT_HCI_U2OS_AR_TIF2_Nucleoli_Cytoplasm_Ratio_Antagonist is one of four assay components measured from the UPITT_AR_TIF2_PPIB assay. It is designed to make measurements of the ratio of red fluorescence localized in the nucleolar region of the cell nucleus to red fluorescence localized in the cytoplasm as detected with high-content fluorescent imaging.Data from the assay component UPITT_HCI_U2OS_AR_TIF2_Nucleoli_Cytoplasm_Ratio_Antagonist was analyzed into 1 assay endpoint. This assay endpoint, UPITT_HCI_U2OS_AR_TIF2_Nucleoli_Cytoplasm_Ratio_Antagonist, was analyzed in the positive analysis fitting direction relative to DHT as the baseline of activity. Using a type of binding reporter, measures of receptor for loss-of-signal activity can be used to understand the binding at the pathway-level as it relates to the gene AR.
Daughter plates containing 2 uL of 10 mM compounds in DMSO were prepared and replicated from the 384-well Library of Pharmacologically Active Compounds (LOPAC) master plates using the Bravo outfitted with a 384-well transfer head. Aluminum adhesive plate seals were applied with an Abgene Seal-IT 100 (Rochester, NY) plate sealer, and the plates were stored at -20 C in a Matrical MatriMinistore (Spokane, WA) automated compound storage and retrieval system. For screening, LOPAC daughter plates were withdrawn from -20C storage, thawed to ambient temperature, centrifuged 1-2 min at 50 g, and the plate seals were removed before the transfer of 98 uL of serum-free tissue culture medium (SFM) into wells using the BioTek Microflo liquid handler (BioTek, Winooski, VT) to generate a 200 uM intermediate stock concentration of library compounds (2.0% DMSO). The diluted compounds were mixed by repeated aspiration and dispensation using a 384-well P30 dispensing head on the Evolution P3 (EP3) liquid handling platform (PerkinElmer, Waltham, MA) and then 5 uL of diluted compounds was transferred to the wells of assay plates. In the LOPAC screen, compounds were individually tested at a final concentration of 20 uM (0.2% DMSO). After the diluted compounds had been transferred from the daughter plates to the primary HCS assay plates, aluminum adhesive plate seals were applied and the diluted daughter plates were stored frozen at -20C. To confirm active compounds identified in the primary screen, we withdrew the LOPAC daughter plates containing the 200 uM intermediate concentration of library compounds (2.0% DMSO) from -20C storage, thawed them to ambient temperature, centrifuged them for 1-2 min at 50 g, and removed the plate seals. A work list was generated to direct the Multiprobe Janus liquid handling platform (PerkinElmer) to cherry pick 75 uL from the wells of the diluted daughter plates that were flagged active in the primary screen and to reformat these into a 384-well plate hit confirmation daughter plate. Five microliters of primary HCS active compounds was then transferred into triplicate wells of assay plates using a 384-well P30 dispensing head on the Evolution P3 (EP3) liquid handling platform (PerkinElmer). […] Daughter plates containing 2 uL of the serially diluted compounds in DMSO were prepared and replicated from the 384-well serial dilution master plates using the Bravo outfitted with a 384-well transfer head. Aluminum adhesive plate seals were applied and plates were stored at -20C. For testing in the bioassays, daughter plates were withdrawn from -20C storage, thawed to ambient temperature, centrifuged for 1-2 min at 50 g, and the plate seals were removed before the transfer of 38 uL of SFM into wells using the BioTek Microflo liquid handler (BioTek) to generate an intermediate stock concentration of library compounds ranging from 1.95 to 500 uM (5.0% DMSO). […]
With `O=C1c2ccccc2C(=O)C1C(=O)C(c1ccccc1)c1ccc(Cl)cc1` (centres undefined), the result was inactive.
For `O=[N+]([O-])c1ccc(Cl)c([N+](=O)[O-])c1`, the AC50 is 2.39 µM (active).
Same read-out and setting: under `CC(=Cc1ccccc1)[N+](=O)[O-]` stands 0.845 µM (active).
Turning to `O=C(NC(=O)c1c(F)cccc1F)Nc1cc(Cl)c(OC(F)(F)C(F)C(F)(F)F)cc1Cl` (centres undefined), the outcome was inactive.
For the compound `CC(C)N(C(=O)CCl)c1ccccc1`, the AC50 is 11.4 µM (active).
With `COCCl`, the outcome was inactive.
Same read-out and setting: under `O=S1(=O)OC(c2cc(Br)c(O)c(Br)c2)(c2cc(Br)c(O)c(Br)c2)c2ccccc21` stands “inactive”; under `C=CC(Cl)CCl` (centres undefined), “inactive”.
Take `O=C(CCl)Nc1ccccc1`: the AC50 is 26.3 µM (active).
Take `N#CCC#N`: the outcome was inactive.
On the same count and under the same terms, the result for `OC(Cc1ccccc1Cl)(Cn1[nH]cnc1=S)C1(Cl)CC1` (centres undefined) reads “inactive”.
Same read-out and setting: the result for `CNC(=O)O/N=C/C(C)(C)S(C)(=O)=O` reads “inactive”; that for `CCOP(=S)(OCC)OP(=S)(OCC)OCC`, “inactive”; that for `O=S1OC[C@@H]2[C@H](CO1)[C@]1(Cl)C(Cl)=C(Cl)[C@@]2(Cl)C1(Cl)Cl` (some centres undefined), “inactive”.
